# p53null 32C kill: qHTS Screen for Compounds that Selectively Target Cancer Cells with p53 Mutations: Cytotoxicity of p53 Null Cells at the Permissive Temperature. Potency, µM (top dose mostly 46.1 µM), inactives show at the top dose activity change, negative = cytotoxicity, actives largely listed as cytotoxic. AID 903, 2007. H1299-neo p53 null cells, ATP luminescence, 24 h, 32C. 55,000 compounds, 0.62% hits;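 note: 0% = DMSO only and -100% = full killing by 100 µM tamoxifen; nearly all actives have a fitted effect of over 55% in size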
#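 H1299-neo (p53 null) cells, 600/well, treated 24 h at 32C with compound up to 46 uM; ATPlite luminescence viability, normalized to DMSO and 100 uM tamoxifen; AC50 by Hill fit.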
# PMP22 txn: Cell-based coincidence reporter assay to measure PMP22 gene transcription in S16 Pmp22-F2sN cells - Primary screen. S16 Pmp22-F2sN Schwann cells, FLuc/NLuc coincidence luminescence, 24 h. Potency, µM (series often up to 57.5 µM), inactives show at the highest dose activity change, negative = inhibition, hits mostly inhibitors. 43,000 compounds, 2% hits; active = clear falling dose curves in both reporters; inconclusive = both reporters move, but less clearly or upward; inactive = either reporter flat; the % is the NLuc reporter signal
#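 S16 Schwann cells carrying FLuc/NLuc coincidence reporter in the Pmp22 3' UTR treated with compound 24 h at 37C; FLuc then NLuc luminescence read sequentially by dual-luciferase reagents.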
# OvCa metastasis: Primary qHTS assay for Inhibitors of ovarian cancer metastasis using an organotypic tumor microenvironment (TME) model; 46,000 compounds, 0.1% hits; SKOV3ip1-GFP adhesion/invasion on 3D omental model, fluorescence; Potency, µM (top dose mostly 45.8 µM), for inactives: at the highest dose activity change, negative = inhibition, most hits filed as inhibitors;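 note: plate controls were DMSO wells for no effect and tomatine positive control wells for full effect; nearly all actives have a fitted effect of over 65% in size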
#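 Primary human omental fibroblast/mesothelial 3D culture pre-formed 48 h. SKOV3ip1-GFP cells added with compounds (0.36-46 umol/L), incubated 2 h RT/16 h 37 C, fixed; GFP cells quantified at 488/509 nm.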
# mTORC1 inh: Acumen qHTS Assay for Inhibitors of the mTORC1 Signaling Pathway in MEF (Tsc2-/-, p53-/-) Cells: Sytravon | Tsc2-/- p53-/- MEF, phospho-rpS6 immunofluorescence/PI, 24 h | Potency, µM (doses to about 38.3 µM), for inactives: at the top dose activity change, negative = inhibition, hits mostly inhibitors | 44,000 compounds, 0.78% hits;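 note: plate controls were DMSO for no effect and rapamycin for full effect; nearly all actives have a fitted effect of over 50% in size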
#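 Tsc2-/-, p53-/- MEFs (empty-vector stable line) in DMEM + 10% FBS were treated with compounds 24 h at 37 degree Celsius, fixed, and immunostained for phospho-rpS6 (Alexa-488) with propidium iodide counterstain. Laser-scanning cytometry gave % positive cells, normalized against 7.5 nM rapamycin and DMSO.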
# S16 viability: Cell viability qHTS assay in S16 Pmp22-F2sN cells; 43,000 compounds, 0.48% hits; S16 Pmp22-F2sN Schwann cells viability, CellTiter-Glo, 24 h; AID 1508642, 2021; Potency, µM (highest dose often 57.5 µM), without a hit: at the top dose activity change, negative = cytotoxicity, usual class: cytotoxic; note: nearly all actives have a fitted effect of over 65% in size
#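 Used to flag compounds lowering reporter output through toxicity, this quantitative HTS measures ATP-based CellTiter-Glo luminescence in S16 Pmp22-F2sN Schwann cells after 24 h compound exposure at 37C.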
# p53null 39C tox: qHTS Screen for Compounds that Selectively Target Cancer Cells with p53 Mutations: Cytotoxicity of p53 Null Cells at the Nonpermissive Temperature; H1299 p53-null (neo) cells, 39C, ATPlite viability, 24 h; Potency, µM (series often up to 46.1 µM), without a hit: top-dose activity, negative = cell killing, most hits filed as cytotoxic; 55,000 compounds, 0.97% hits; AID 904, 2007;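 note: 0% = DMSO only and -100% = full killing by 100 µM tamoxifen; nearly all actives have a fitted effect of over 50% in size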
#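 Cells seeded at 600/well, 37C overnight. Compound added (up to 46 uM), plates shifted to 39C for 24 hr. ATPlite added, luminescence read after 20 min at room temperature.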
# * marks the source's active call; other numbers are inactive results; i = inactive; ? = inconclusive; / = no result given; [ ] = another dose, or the depositor's remark. This is a sample that favours compounds with a hit; in the whole collection about 3% have one here. Unless noted, calls come from the whole dose curve; as a rule, active = well fitted curve in the direction sought with a large enough effect; inconclusive = small, poorly fitted or top-dose-only effect, or another doubt; inactive = no such curve, though single readings can be large; an effect the other way counts as inactive or inconclusive. Unless noted, % is set by controls: 0 for no effect and ±100 for the full control effect; potency is the fitted concentration of half-maximal effect.
SMILES,p53null 32C kill,PMP22 txn,OvCa metastasis,mTORC1 inh,S16 viability,p53null 39C tox
CCCCCc1nn2cc(-c3ccccc3)nc2s1,10µM*,-9%,i,2%,11%,16µM*
CCOC(=O)N1CCN(Cc2nc3cc(NC(=O)c4ccccc4OC)ccc3n2C(C)C)CC1,-8%,?,?,-17%,?,?
COc1ccc(-n2c(/C=C/c3ccccc3F)nc3cc(OC)c(OC)cc3c2=O)cc1Cl,-4%,-29%,5%,5%,10µM*,13%
N#CC1(c2cccc(C(=O)Nc3cc(Oc4ccc5nc(NC(=O)C6CC6)sc5n4)ccc3F)c2Cl)CC1,/,/,16%,/,/,/
Oc1ccc(C=Cc2cc(O)cc(O)c2)cc1,/,/,2%,/,/,/
Cc1ccc(-c2[nH]c3ccccc3c2SCCNC(=O)c2ccc(S(=O)(=O)N(C)C)cc2)cc1,20%,?,20%,-12%,?,4%
CN(C)c1ccc(/C=C(\C#N)c2nc3ccccc3c(=O)[nH]2)cc1,0.32µM*,?,-9%,-18%,7%,?
Cc1ccc(-n2ncc(C(=O)NCCN3CCC(Cc4ccccc4)CC3)c2C2CCN(C(=O)OC(C)(C)C)CC2)cc1,?,?,?,?,?,20µM*
Cc1oc(-c2cccc(Cl)c2)nc1CN1CCC(C(=O)NCCc2ccc(Cl)cc2)CC1,-4%,-22%,2%,0%,22%,-13%
COc1cc(NC(=O)CSc2ccc(-c3ccccn3)nn2)cc(OC)c1,-28%,?,i,13µM*,-27%,?
CCOC(=O)c1ccc(N2C(=O)c3n[nH]c(-c4ccco4)c3C2c2ccc(C)cc2)cc1 (stereo not given),59%,?,?,?,-9%,?
CCc1ccccc1N1CC(c2nc3ccccc3n2CCC2CCCCC2)CC1=O (stereo not given),?,?,?,-1%,?,16µM*
COc1ccc(NCc2cc3cc4c(cc3n(CC(=O)Nc3cccc(F)c3)c2=O)OCO4)cc1,19%,?,i,1%,5%,14%
COc1ccc(-c2cc(C(F)(F)F)nc(S(=O)(=O)CCCC(=O)Nc3ccccc3C(F)(F)F)n2)cc1OC,-15%,?,?,18µM*,?,?
COc1ccnc2[nH]cc(C(=O)C(=O)N3CCN(C(=O)c4ccccc4)C[C@@H]3C)c12,/,/,-8%,/,/,/
CC(C(=O)NCc1cccc(Br)c1)n1ncn2cccc2c1=O (stereo not given),?,4%,-11%,0.58µM*,0%,13µM*
N#Cc1ccc(NS(=O)(=O)c2ccc(-c3cnc(C4CC4)o3)cc2)cc1,-8%,?,i,12%,?,-6%
C[C@H](NC(=O)Cc1cc(F)cc(F)c1)C(=O)N[C@H](C(=O)OC(C)(C)C)c1ccccc1,/,/,20%,/,/,/
CNC(=O)[C@H](Cc1ccccc1)NC(=O)[C@H](CC(C)C)[C@H](CSc1cccs1)C(=O)NO,/,/,-10%,/,/,/
Cc1cnn(C)c1C(=O)Nc1cc(Nc2ccc3c(C=Cc4ccccn4)n[nH]c3c2)ccc1F,/,/,13%,/,/,/
COc1ccc(-c2ccc3ncc4c(c3c2)n(-c2ccc(N3CCNCC3)c(C(F)(F)F)c2)c(=O)n4C)cn1,/,/,9.3µM*,/,/,/
O=c1cc(N2CCOCC2)oc2c(-c3cccc4c3sc3ccccc34)cccc12,/,/,-29%,/,/,/
O=C(C=CC#Cc1cccc(NS(=O)(=O)c2ccccc2)c1)NO,/,/,-10%,/,/,/
Cc1ccc2scc(N3CCC(C)CC3)c(=O)c2c1,?,?,-22%,4%,-1%,20µM*
CCOc1ccc(C2=C(C(=O)CC)Sc3nncn3N2C(=O)CC)cc1,13µM*,?,-19%,?,?,?
SMILES,p53null 32C kill,PMP22 txn,OvCa metastasis,mTORC1 inh,S16 viability,p53null 39C tox
Cc1[nH]c(C=C2C(=O)Nc3ccc(S(=O)(=O)N(C)c4cccc(Cl)c4)cc32)c(C)c1C(=O)N1CCN(C)CC1,/,/,13%,/,/,/
Cc1ccc2scc(N3CCCCC3)c(=O)c2c1,10µM*,-19%,4%,-1%,-1%,13µM*
COc1ccc(-c2c(-c3ccc(O)cc3O)n[nH]c2C)cc1,/,/,-8%[92.2 µM],/,/,/
Cc1ccccc1C(=O)Nc1cccc(NC(=O)c2ccc(C(C)(C)C)cc2)c1,13µM*,?,?,8%,-22%,?
CCn1c(CC2C(=O)N(C)c3ccc(Br)cc32)nc2ccccc2c1=O (stereo not given),0%,?,i,?,-21%,?
N#Cc1ccccc1NC(=O)c1ccc2c(Cl)c3c(nc2c1)CCCC3,1%,/,/,/,/,23%
CC(CNC(=O)CCn1c(=O)c2cccn2c2ccc(F)cc21)c1ccccc1 (stereo not given),12%,?,5%,-5%,-1%,66%
OC[C@H]1O[C@@H](Oc2ccc(O)cc2)[C@H](O)[C@@H](O)[C@H]1O,/,/,11%,/,/,/
CCN1CCc2nc3sc(C(=O)Nc4cccc(Cl)c4C)c(N)c3cc2C1,-4%,12µM*,-6%,?,?,?
CCNC(=O)Nc1ccc(-c2nc3c(c(N4CCOC[C@H]4C)n2)CCN(C2COC2)C3)cc1,/,/,-5%,/,/,/
COc1cc(C(=O)n2nc(C)c(Sc3ccc(Cl)cc3)c2C)cc(OC)c1OC,7%,-4%,i,10µM*,13%,?
